This is an account of results in ChEMBL document CHEMBL2218924, “A broad activity screen in support of a chemogenomic map for kinase signalling research and drug discovery” (Biochem J, 2013).

In assay [1] the target is Rho-associated protein kinase 1 (Homo sapiens) (UniProt Q13464). The note with it: at 1 µM.
For assay [2] the target is unchanged. Particulars: at 10 µM.
The target in assay [3] is Rho-associated protein kinase 2 (Homo sapiens) (UniProt O75116). Particulars: at 1 µM.
For assay [4] the target is unchanged. The note with it: at 10 µM.
The target in assay [5] is Proto-oncogene tyrosine-protein kinase receptor Ret (Homo sapiens) (UniProt P07949). The note with it: at 1 µM.
Assay [6] shares this target. Particulars: at 10 µM.
For assay [7], the target named is Macrophage-stimulating protein receptor (Homo sapiens) (UniProt Q04912). Particulars: at 1 µM.
The target is the same in assay [8]. The note with it: at 10 µM.
In assay [9] the target is Proto-oncogene tyrosine-protein kinase ROS (Homo sapiens) (UniProt P08922). Particulars: at 1 µM.
Chain of Proto-oncogene tyrosine-protein kinase ROS (Homo sapiens) (P08922 whole entry): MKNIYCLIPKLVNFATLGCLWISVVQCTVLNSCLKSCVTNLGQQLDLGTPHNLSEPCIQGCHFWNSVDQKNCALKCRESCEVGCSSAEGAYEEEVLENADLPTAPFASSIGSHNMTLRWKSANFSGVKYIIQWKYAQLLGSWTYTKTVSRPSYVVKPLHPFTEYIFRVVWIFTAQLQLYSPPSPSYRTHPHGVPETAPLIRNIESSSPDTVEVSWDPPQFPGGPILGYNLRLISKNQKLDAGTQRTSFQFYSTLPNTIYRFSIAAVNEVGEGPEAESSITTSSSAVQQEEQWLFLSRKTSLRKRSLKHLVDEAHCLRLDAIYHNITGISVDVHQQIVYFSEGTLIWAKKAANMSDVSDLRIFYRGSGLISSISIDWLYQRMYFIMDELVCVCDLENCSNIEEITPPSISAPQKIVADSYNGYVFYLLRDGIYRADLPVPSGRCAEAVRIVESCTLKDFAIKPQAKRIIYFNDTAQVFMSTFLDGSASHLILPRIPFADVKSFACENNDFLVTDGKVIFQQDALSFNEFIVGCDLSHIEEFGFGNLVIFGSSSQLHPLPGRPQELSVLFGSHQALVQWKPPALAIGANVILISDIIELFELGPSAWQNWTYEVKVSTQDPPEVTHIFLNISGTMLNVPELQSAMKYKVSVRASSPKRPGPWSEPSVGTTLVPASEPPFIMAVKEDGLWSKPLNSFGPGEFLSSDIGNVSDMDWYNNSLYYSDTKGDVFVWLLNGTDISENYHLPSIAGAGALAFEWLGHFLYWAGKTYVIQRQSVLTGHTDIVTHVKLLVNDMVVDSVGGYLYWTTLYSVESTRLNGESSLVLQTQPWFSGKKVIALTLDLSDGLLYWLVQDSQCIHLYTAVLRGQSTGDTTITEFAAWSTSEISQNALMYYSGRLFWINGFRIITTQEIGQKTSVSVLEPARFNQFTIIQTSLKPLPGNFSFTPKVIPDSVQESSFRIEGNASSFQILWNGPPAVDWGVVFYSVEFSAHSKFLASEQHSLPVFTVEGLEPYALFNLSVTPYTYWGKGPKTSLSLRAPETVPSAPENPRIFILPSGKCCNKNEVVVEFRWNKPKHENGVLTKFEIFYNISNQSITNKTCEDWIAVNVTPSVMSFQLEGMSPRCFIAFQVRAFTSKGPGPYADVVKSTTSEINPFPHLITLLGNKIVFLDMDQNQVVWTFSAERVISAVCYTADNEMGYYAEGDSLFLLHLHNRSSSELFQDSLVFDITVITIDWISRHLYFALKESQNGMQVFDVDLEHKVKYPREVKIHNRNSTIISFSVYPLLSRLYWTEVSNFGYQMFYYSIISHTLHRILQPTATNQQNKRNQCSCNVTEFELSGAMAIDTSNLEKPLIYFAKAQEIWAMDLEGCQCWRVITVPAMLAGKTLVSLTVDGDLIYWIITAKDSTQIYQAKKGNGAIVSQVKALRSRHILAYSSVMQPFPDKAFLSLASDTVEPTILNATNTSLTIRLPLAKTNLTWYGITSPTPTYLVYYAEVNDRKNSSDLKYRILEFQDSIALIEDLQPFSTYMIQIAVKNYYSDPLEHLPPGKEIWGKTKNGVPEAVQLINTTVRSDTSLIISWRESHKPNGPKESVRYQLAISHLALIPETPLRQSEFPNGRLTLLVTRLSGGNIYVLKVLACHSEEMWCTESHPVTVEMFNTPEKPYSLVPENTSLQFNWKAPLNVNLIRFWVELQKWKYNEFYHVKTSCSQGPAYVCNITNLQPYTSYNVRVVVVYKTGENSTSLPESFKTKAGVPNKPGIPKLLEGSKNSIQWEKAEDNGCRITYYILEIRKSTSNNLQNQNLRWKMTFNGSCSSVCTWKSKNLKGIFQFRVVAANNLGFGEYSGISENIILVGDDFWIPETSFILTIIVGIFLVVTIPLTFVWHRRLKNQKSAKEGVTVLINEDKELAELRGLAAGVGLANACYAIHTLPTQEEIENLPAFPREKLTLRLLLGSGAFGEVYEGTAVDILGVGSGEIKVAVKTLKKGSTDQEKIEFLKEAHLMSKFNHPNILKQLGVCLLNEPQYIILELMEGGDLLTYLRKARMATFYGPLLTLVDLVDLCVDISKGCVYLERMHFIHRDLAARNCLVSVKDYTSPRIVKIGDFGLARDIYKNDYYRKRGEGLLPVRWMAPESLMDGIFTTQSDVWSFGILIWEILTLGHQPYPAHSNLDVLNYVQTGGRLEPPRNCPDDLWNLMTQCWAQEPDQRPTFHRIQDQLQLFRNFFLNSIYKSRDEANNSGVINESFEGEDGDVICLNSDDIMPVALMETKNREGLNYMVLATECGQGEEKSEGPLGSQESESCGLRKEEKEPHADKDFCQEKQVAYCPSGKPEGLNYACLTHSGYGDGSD
The target is the same in assay [10]. Particulars: at 10 µM.

Chain of Rho-associated protein kinase 2 (Homo sapiens) (O75116 whole entry, looked up): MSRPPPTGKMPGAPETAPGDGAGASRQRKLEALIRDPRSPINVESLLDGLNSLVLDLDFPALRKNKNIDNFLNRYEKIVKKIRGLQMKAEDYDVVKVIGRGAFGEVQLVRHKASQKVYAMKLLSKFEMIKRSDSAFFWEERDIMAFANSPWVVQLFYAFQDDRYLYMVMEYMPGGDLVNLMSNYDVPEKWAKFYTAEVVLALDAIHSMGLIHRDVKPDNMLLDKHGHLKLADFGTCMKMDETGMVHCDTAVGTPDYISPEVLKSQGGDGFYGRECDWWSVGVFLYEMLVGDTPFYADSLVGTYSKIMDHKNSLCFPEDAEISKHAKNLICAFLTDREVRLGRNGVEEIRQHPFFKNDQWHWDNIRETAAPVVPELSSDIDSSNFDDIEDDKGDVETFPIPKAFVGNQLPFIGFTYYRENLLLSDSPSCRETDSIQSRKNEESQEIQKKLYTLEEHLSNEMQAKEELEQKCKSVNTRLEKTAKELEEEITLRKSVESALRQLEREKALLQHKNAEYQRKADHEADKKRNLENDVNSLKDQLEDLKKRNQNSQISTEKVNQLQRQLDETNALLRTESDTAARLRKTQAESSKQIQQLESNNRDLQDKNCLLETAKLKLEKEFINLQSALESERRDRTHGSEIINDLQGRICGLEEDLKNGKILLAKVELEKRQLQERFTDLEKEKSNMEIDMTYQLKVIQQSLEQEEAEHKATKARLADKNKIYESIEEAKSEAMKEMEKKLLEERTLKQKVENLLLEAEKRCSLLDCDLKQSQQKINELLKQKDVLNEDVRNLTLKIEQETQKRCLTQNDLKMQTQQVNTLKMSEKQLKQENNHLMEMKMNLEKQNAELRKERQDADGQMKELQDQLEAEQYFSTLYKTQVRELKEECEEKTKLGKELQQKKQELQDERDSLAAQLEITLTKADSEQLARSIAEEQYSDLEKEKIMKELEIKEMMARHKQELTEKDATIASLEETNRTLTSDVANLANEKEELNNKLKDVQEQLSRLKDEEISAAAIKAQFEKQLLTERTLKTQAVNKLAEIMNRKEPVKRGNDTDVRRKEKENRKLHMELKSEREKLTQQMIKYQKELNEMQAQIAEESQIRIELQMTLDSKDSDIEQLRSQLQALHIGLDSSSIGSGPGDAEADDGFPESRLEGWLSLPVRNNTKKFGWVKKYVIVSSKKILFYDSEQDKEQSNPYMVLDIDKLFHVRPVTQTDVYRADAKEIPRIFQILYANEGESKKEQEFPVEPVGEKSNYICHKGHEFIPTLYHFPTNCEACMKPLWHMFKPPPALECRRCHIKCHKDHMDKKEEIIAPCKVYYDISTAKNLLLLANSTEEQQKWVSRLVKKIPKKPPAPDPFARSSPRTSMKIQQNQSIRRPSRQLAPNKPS
Chain of Rho-associated protein kinase 1 (Homo sapiens) (Q13464 2-1354 limits assumed): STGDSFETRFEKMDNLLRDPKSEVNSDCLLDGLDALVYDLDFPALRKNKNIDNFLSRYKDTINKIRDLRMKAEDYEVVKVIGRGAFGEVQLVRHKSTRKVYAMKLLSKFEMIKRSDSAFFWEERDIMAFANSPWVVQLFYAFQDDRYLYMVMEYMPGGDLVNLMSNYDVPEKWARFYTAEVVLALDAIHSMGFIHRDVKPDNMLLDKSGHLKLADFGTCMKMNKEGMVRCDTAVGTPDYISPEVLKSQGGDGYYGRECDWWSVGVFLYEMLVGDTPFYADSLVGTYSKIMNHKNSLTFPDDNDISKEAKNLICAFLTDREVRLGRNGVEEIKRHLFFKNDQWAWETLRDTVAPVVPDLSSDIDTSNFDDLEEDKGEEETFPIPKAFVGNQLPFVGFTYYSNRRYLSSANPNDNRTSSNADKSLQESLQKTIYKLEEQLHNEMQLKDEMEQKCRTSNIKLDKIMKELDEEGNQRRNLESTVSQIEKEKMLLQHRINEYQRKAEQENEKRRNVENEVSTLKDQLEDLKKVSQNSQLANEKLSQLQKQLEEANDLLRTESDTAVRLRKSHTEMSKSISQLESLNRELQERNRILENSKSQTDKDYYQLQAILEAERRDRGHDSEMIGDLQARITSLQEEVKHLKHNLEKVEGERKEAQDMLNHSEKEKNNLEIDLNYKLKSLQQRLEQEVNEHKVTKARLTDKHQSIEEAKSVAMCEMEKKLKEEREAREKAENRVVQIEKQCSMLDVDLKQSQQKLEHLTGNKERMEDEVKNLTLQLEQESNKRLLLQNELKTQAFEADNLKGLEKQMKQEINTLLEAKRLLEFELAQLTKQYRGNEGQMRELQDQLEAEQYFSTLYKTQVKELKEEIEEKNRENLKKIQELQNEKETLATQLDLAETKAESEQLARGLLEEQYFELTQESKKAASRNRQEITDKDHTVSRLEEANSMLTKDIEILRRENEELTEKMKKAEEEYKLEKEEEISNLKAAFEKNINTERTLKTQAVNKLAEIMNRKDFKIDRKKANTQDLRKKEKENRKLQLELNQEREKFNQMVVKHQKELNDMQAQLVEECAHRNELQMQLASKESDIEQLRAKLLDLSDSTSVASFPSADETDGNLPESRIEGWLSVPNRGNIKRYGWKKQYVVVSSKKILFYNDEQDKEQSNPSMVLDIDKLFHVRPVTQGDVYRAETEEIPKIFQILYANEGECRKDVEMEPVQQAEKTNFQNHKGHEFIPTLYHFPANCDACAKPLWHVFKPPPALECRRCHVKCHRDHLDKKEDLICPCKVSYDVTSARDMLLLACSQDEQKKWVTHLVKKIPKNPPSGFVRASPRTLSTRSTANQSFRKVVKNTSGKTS

Consider `COc1cc(OC)c(/C=C2\C(=O)Nc3ccccc32)c(OC)c1`, for which the residual activity turned out to be 127% in assay [1]; 126% in [2]; 88% in assay [3]; 92% in assay [4]; 99% in assay [5]; 92% in assay [6]. Also, the residual activity in assay [7] was determined as 77%; in [8], 72%; in [9] it was 96%; in assay [10] it was 63%.
For the compound `CCn1cnc2c(Nc3cccc(Cl)c3)nc(N[C@@H]3CCCC[C@@H]3N)nc21`, the residual activity in assay [1] is 115%; in [2], 84%; in assay [3], 78%; in assay [4], 53%; in assay [5], 61%; in assay [6], 25%. In addition, the residual activity in [7] amounted to 85%; in [8], 77%; in assay [9], 93%; in assay [10], 84%.
Consider `CC(C)(C)c1cc(C=C(C#N)C#N)cc(Br)c1O`, for which the residual activity was determined as 102% in [1]; 82% in [2]; 115% in assay [3]; 101% in [5]; 108% in [6]; 108% in assay [9]. For the same compound, in assay [10], the residual activity stood at 111%.
As to `COC(=O)[C@@]1(O)C[C@H]2O[C@]1(C)n1c3ccccc3c3c4c(c5c6ccccc6n2c5c31)C(=O)NC4`, the residual activity came out at 50% in [1]; 12% in assay [2]; 15% in assay [3]; 2% in [4]; 2% in assay [5]; 1% in [6]. The residual activity is 33% in assay [7], 3% in assay [8], 21% in assay [9] and 3% in assay [10].
Take `C[S+]([O-])c1ccc(-c2nc(-c3ccc(F)cc3)c(-c3ccncc3)[nH]2)cc1` (centres undefined): the residual activity in assay [1] stood at 70%; in assay [2], 74%; in [3] it was 119%; in [4], 100%; in assay [6], 46%; in assay [7], 105%. For the same compound, the residual activity in [8] was 109%; in assay [9], 117%; in [10] it was 110%.
Regarding `O=S(=O)(NCCNC/C=C/c1ccc(Br)cc1)c1cccc2cnccc12`, the residual activity in assay [3] was 8%; in assay [4] it was 0%.
`O=C1c2ccccc2-c2nc3nnnn3nc21`: the residual activity turned out to be 112% in assay [1]; 117% in assay [2]; 105% in assay [5]; 114% in [6]; 103% in assay [9]; 110% in assay [10].
`O=C1Nc2ccc3ncsc3c2/C1=C/c1c[nH]cn1`: the residual activity in assay [1] is 59%; in assay [2], 23%; in [3] it was 5%; in assay [4] it was 1%; in assay [5] it was 9%; in [6], 0%. For the same compound, the residual activity in assay [7] is 60%; in assay [8], 11%; in assay [9], 88%; in assay [10], 87%.
As for `c1cc(-c2cnn3cc(-c4ccc(OCCN5CCCCC5)cc4)cnc23)ccn1`, the residual activity in [1] is 117%; in assay [4] it was 40%; in assay [5], 51%; in assay [6], 5%; in assay [7], 104%; in [8], 83%.
For `COc1cc2ncnc(Nc3ccc(OCc4ccccc4)cc3)c2cc1OC`, the residual activity in assay [1] came to 83%; in assay [2], 96%; in assay [3], 119%; in [4] it was 97%; in assay [5], 75%; in assay [6], 89%. The residual activity in assay [7] was determined as 88%; in [8], 80%; in assay [9], 108%; in [10] it was 101%.
Turning to `COc1ccc2c(c1)/C(=C/c1cnc[nH]1)C(=O)N2`, the residual activity in assay [1] stood at 123%; in assay [4], 36%; in assay [8], 65%.
Turning to `COc1ccc2c(c[n+](C)c3c4cc5c(cc4ccc23)OCO5)c1OC`, the residual activity was found to be 110% in [1]; 120% in assay [2]; 82% in assay [4]; 86% in [5]; 86% in assay [7]; 75% in assay [8].
Turning to `CO[C@H]1[C@@H](OC)C[C@H](C)[C@@H](OC)C2=CC(=O)C=C(NC(=O)/C(C)=C/C=C/[C@H](OC)[C@@H](OC(N)=O)/C(C)=C/[C@@H]1C)C2=O`, the residual activity came to 106% in assay [3] and 80% in assay [4].
Consider `COc1cc2nccc(Oc3ccc(NC(=O)Nc4cc(C)on4)c(Cl)c3)c2cc1OC`, for which the residual activity in assay [3] stood at 76%; in [4], 51%.
Turning to `N/C(=N\[N+](=O)[O-])N/N=C\c1ccc(-c2cccc([N+](=O)[O-])c2)o1`, the residual activity in assay [1] stood at 134%; in assay [4] it was 98%; in assay [7] it was 63%; in assay [8] it was 63%.
With `O=C1NC(=O)c2c1c1c3ccccc3n3c1c1c2c2ccccc2n1C1CCC3O1`, the residual activity in assay [2] stood at 95%; in assay [5] it was 37%; in [6], 34%; in [9] it was 94%; in assay [10], 81%.
With `O=c1[nH]c2ccccc2n1C1CCN(Cc2ccc(-c3nc4cc5[nH]cnc5cc4nc3-c3ccccc3)cc2)CC1`, the residual activity in [1] was found to be 114%; in assay [2], 119%; in [3] it was 103%; in assay [4], 74%; in [5] it was 99%; in assay [6], 83%. For the same compound, the residual activity in assay [7] turned out to be 103%; in [8], 79%; in [9], 96%; in assay [10], 93%.
In the case of `CC(C)[C@H](CO)Nc1nc(Nc2cccc(Cl)c2)c2ncn(C(C)C)c2n1`, the residual activity turned out to be 115% in assay [1]; 96% in [2]; 95% in [3]; 76% in assay [4]; 91% in assay [5]; 27% in assay [6]. Moreover, the residual activity in assay [7] worked out at 92%; in [8], 86%; in assay [10], 96%.
Turning to `CCc1nc(-c2ccc(OC)cc2)[nH]c1-c1ccncc1`, the residual activity amounted to 113% in assay [1]; 106% in [2]; 107% in assay [3]; 82% in assay [4]; 106% in assay [5]; 80% in assay [6]. Moreover, the residual activity amounted to 105% in assay [9] and 101% in assay [10].
For `O=[N+]([O-])/C=C/c1ccc2c(c1)OCO2`, the residual activity amounted to 109% in [1]; 109% in assay [2]; 99% in assay [3]; 79% in assay [4]; 96% in [5]; 108% in assay [6]. Besides, the residual activity in assay [7] worked out at 100%; in assay [8], 93%; in assay [9] it was 95%; in assay [10] it was 98%.
